Among the data in PubChem BioAssay (Tox21) are Potency and outcome values, retold here.

SMILES strings stand for the structures. Inconclusive results are not listed. Calls of active or inactive are those of the source. Unless noted, the call rests on the fitted dose curve; in most records, active means well fitted curve in the direction sought with a large enough effect in the repeat runs; inconclusive means weak or mixed curves; inactive means no such curve, though single readings can be large; an effect the other way counts as inactive or inconclusive.

Assay [1] is described as follows: qHTS assay to identify small molecule agonists of the vitamin D receptor (VDR) signaling pathway - cell viability counter screen (AID 743224). Further: nearly all actives have a fitted effect of over 50% in size. Further: potency means the concentration at half of the fitted maximal effect. In short, it runs like this: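 Counter screen run in the same wells as the VDR-bla reporter assay: CellTiter-Glo luminescence, 30 min at room temperature, after 16 h compound treatment at 37C of cells pre-plated for 4 h.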
In general terms: Quantitative high-throughput screening tests each substance at several concentrations.

Assay [2] is described as follows: qHTS assay to identify small molecule antagonists of the vitamin D receptor (VDR) signaling pathway - cell viability counter screen (AID 743225). Further: nearly all actives have a fitted effect of over 50% in size. Further: potency means the concentration at half of the fitted maximal effect. In a few lines: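 Cytotoxicity toward the VDR-bla HEK 293T line was scored by ATP-based CellTiter-Glo luminescence, read in the wells already used for the beta-lactamase readout after 16 h compound treatment under 3 nM 1-alpha,25-dihydroxyvitamin D3 stimulation.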

The nature of assay [3]: qHTS assay to identify small molecule agonists of the NFkB signaling pathway - cell viability counter screen (AID 1159515; calls by dose curve; further: series mostly up to about 61 µM; nearly all actives have a fitted effect of over 55% in size). In short, it runs like this: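 Read by CellTiter-Glo luminescence (30 min, room temperature) in the wells also used for the beta-lactamase FRET read. ME-180 NFkB-bla cells at 2,000 per well were plated overnight, then exposed to compound for 5 hr at 37 C.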

Assay [4] can be described thus: qHTS assay to identify small molecule agonists of the endoplasmic reticulum stress response signaling pathway (AID 1159516; active means well fitted activation curve with a large enough effect in the signal ratio in the repeat runs, not every such curve was filed as active; the % refers to the signal ratio). In short, it runs like this:
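Ratiometric FRET readout (405 nm excitation; 460 and 530 nm emission) of a beta-lactamase gene driven by the ER stress response element, after 2 hr substrate loading. HeLa ESRE-bla cells were seeded overnight and treated with compounds for only 5 hr at 37 C.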

A short description of assay [5]: qHTS assay to identify small molecule agonists of the endoplasmic reticulum stress response signaling pathway - cell viability counter screen (AID 1159517; calls by dose curve; further: series mostly up to about 61 µM; nearly all actives have a fitted effect of over 50% in size). In a few lines: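 Cytotoxicity of test compounds toward ESRE-bla HeLa cells was assessed after 5 hr exposure. The luminescent CellTiter-Glo signal was measured 30 min after reagent addition.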
Assay [6] is described as follows: qHTS assay to identify small molecule antagonists of the retinoid-related orphan receptor gamma (ROR-gamma) signaling pathway - cell viability counter screen (AID 1159520). Further: nearly all actives have a fitted effect of over 50% in size. In a few lines:
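Tet-on ROR gamma CHO cells (1,000/well) were plated 4 hr, given compounds in DMSO for 2 hr at 37 C, then induced with 1 uM final doxycycline for 16 hr. Viability was read as ATP by CellTiter-Glo luminescence after 30 min.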

Assay [7] has as its target Nuclear receptor ROR-gamma (Homo sapiens) (UniProt P51449). Briefly: qHTS assay to identify small molecule antagonists of the retinoid-related orphan receptor gamma (ROR-gamma) signaling pathway (AID 1159521; further: nearly all actives have a fitted effect of over 50% in size; further: potency means the concentration at half of the fitted maximal effect). In short, it runs like this:
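Readout: ONE-Glo luciferase luminescence, 30 min at room temperature. System: Tet-on RORγ CHO, RORE-LUC. Sequence: compound 2 h, doxycycline 1 uM final, 16 h at 37 C.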

A short description of assay [8]: qHTS assay to identify small molecule agonists of the AP-1 signaling pathway - cell viability counter screen (AID 1159525; calls by dose curve; further: nearly all actives have a fitted effect of over 55% in size). In a few lines: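 Each titration point was normalised to DMSO and tetra n-octyl ammonium bromide controls. The read was Cell Titer Glo luminescence after 30 min at RT, following 5 h compound exposure of ME-180 AP-1-bla cells at 37 °C.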
Assay [9] is described as follows: qHTS assay to identify small molecule agonists of the AP-1 signaling pathway (AID 1159526; calls by dose curve).
Assay [10] concerns the target Retinoic acid receptor RXR-alpha (Homo sapiens) (UniProt P19793). The assay is described as follows: qHTS assay to identify small molecule agonists of the RXR signaling pathway (AID 1159527; calls by dose curve; further: nearly all actives have a fitted effect of over 35% in size). In short, it runs like this:
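Reporter activation is measured as beta-lactamase activity via FRET substrate cleavage (emission 460/530 nm) in HEK 293T cells expressing an RXR-alpha-driven bla construct, following 16 hr compound exposure at 37 C.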

The nature of assay [11]: qHTS assay to identify small molecule agonists of the RXR signaling pathway - cell viability counter screen (AID 1159529). In short, it runs like this: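 Tox21 10K compounds were tested for cytotoxicity against GeneBLAzer RXR-alpha HEK 293T cells grown in 2% charcoal-stripped FBS. Exposure lasted 16 hr at 37 C, 5% CO2; viability read by CellTiter-Glo luminescence.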
A short description of assay [12]: qHTS assay to identify small molecule antagonists of the retinoid acid receptor (RAR) signaling pathway - cell viability counter screen (AID 1159551). Further: nearly all actives have a fitted effect of over 35% in size. Further: potency means the concentration at half of the fitted maximal effect. In a few lines:
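Cytotoxicity counter screen: ATP content quantified by CellTiter-Glo luminescence in C3RL4 cells treated 6 hr at 37 C with compound and retinol (1 uM final). Cells plated at 1,000/well and cultured overnight before dosing.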

The nature of assay [13]: qHTS assay to identify small molecule antagonists of the retinoic acid receptor (RAR) signaling pathway (AID 1159552; further: nearly all actives have a fitted effect of over 50% in size). In short, it runs like this:
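Overnight-plated C3RL4 reporter cells get compound, then retinol to 1 uM final; plates sit 6 hr at 37 C, 5% CO2. A luciferase reagent is added and light output recorded after 30 min at room temperature.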

The nature of assay [14]: qHTS assay to identify small molecule agonists of the retinoic acid receptor (RAR) signaling pathway (AID 1159553). In a few lines:
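Luminescence was measured 30 min after luciferase reagent addition at room temperature. Before that, C3RL4 reporter cells (1,000 per well, plated overnight) were treated with compound for 6 hr at 37 C and 5% CO2.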

Assay [15] can be described thus: qHTS assay to identify small molecule antagonists of the estrogen related receptor (ERR) signaling pathway - cell viability counter screen (AID 1224818).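 Further: series mostly up to about 46 µM; viability measured after 17.5 h of compound exposure.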 In a few lines:
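Cytotoxicity counter screen: fluorescence from CellTiter-Fluor, added after 17.5 h compound exposure at 37 C and read 30 min later. ERR cell line seeded at 2,000 cells/well, preincubated 6 h before dosing.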

A short description of assay [16]: qHTS assay to identify small molecule antagonists of the estrogen related receptor (ERR) signaling pathway (AID 1224819). In a few lines:
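LOPAC library screened for antagonism as reduced One-Glo luminescence in ERR reporter cells (2,000/well). Compounds were added after 6 h pre-incubation and left 18 h at 37C; reading followed a 30 min room-temperature reagent step.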

In assay [17] the test system is estrogen-related receptor alpha (ERRalpha) with PGC-1alpha coactivator, human. The assay is described as follows: qHTS assay to identify small molecule antagonists of the estrogen related receptor signaling pathway with the pleiotropic PPARgamma coactivator (PGC) (AID 1224821; calls by dose curve). In a few lines: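 PGC/ERR reporter cells; 6 h pre-incubation 37 C/5% CO2; pin-tool compound in DMSO, 18 h 37 C; One-Glo added, 30 min RT; luminescence read. qHTS antagonist mode.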

The nature of assay [18]: qHTS assay to identify small molecule antagonists of the estrogen related receptor signaling pathway with the pleiotropic PPARgamma coactivator (PGC) cell viability counter screen (AID 1224822; further: series mostly up to about 46 µM). In short, it runs like this:
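Viability counter-screen read by fluorescence intensity after 30 min with CellTiter-Fluor at 37 C; PGC/ERR reporter cells were exposed to compounds for 17.5 h at 37 C following a 6 h preincubation.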

Assay [19] is described as follows: qHTS assay to identify small molecule agonists of the NFkB signaling pathway (AID 1159509; active means well fitted curve in the direction sought with a large enough effect in the signal ratio in the repeat runs, not every such curve was filed as active; the % refers to the signal ratio; further: series mostly up to about 61 µM). In a few lines:
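Readout: FRET fluorescence, 405 nm excitation, 460/530 nm emission; beta-lactamase expression disrupts FRET. Cells: ME-180 stably carrying NF-kB-driven bla reporter. Compound exposure 5 hr, 37 C, 5% CO2.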

Retinoic acid receptor RXR-alpha (Homo sapiens), sequence (P19793 whole entry, looked up): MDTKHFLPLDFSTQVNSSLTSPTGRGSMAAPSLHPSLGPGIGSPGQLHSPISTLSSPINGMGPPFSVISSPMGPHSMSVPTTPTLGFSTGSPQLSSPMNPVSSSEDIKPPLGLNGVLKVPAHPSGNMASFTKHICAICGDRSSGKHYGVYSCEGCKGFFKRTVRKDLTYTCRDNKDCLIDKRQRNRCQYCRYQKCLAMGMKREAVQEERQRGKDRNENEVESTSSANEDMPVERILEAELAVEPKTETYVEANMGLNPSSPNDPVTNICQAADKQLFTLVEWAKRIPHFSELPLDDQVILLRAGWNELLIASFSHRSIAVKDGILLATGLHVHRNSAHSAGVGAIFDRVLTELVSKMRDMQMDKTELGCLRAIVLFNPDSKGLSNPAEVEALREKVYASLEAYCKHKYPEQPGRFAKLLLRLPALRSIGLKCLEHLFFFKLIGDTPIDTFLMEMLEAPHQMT

On to `CCN(CC)C(=O)c1cccc(C)c1`, for which the Potency result in [1], in [2], in [3], in assay [4], in assay [5] and in [6] was “inactive” throughout. The Potency entry in assay [7], in assay [8], in assay [9], in assay [10], in assay [11] and in assay [12] was “inactive” each time. Further, the Potency result in [13] and in [14] was “inactive” each time.

On to `O=C(O)CC(O)C(=O)O` (centres undefined), for which the Potency result in [1], in assay [2], in assay [3], in [4], in assay [5] and in assay [6] was “inactive” each time. Further, the Potency entry in assay [7], in assay [8], in assay [9], in assay [10], in assay [11] and in assay [12] was “inactive” each time. For the same compound, the Potency entry in assay [13] and in assay [14] was “inactive” in each case.

Regarding `CC(C)NCC(O)c1ccc(O)c(O)c1` (centres undefined), the Potency result in assay [1], in assay [2], in [3], in [4], in assay [5] and in assay [6] was “inactive” in each case. Besides, the Potency entry in assay [7], in assay [8], in [9], in assay [10], in [11] and in assay [12] was “inactive” in each case. Further, the Potency entry in assay [16] and in assay [18] was “inactive” in each case. Further, the compound was called inactive in [15] and in assay [17].

For the compound `CCCc1cc(=O)[nH]c(=S)[nH]1`, the Potency result in assay [1], in assay [2], in assay [3], in [4], in assay [5] and in [6] was “inactive” throughout. For the same compound, the Potency result in [7], in assay [8], in assay [9], in assay [10], in assay [11] and in [12] was “inactive” in each case. For the same compound, the Potency result in [13] and in assay [14] was “inactive” each time.

Turning to `CC12CCC(CC1)C(C)(C)O2`, the Potency entry in [1], in [2], in [3], in [4], in assay [5] and in [6] was “inactive” throughout. Moreover, the Potency entry in [7], in assay [8], in assay [9], in assay [10], in [11] and in assay [12] was “inactive” each time. The Potency entry in [13] and in assay [14] was “inactive” throughout.

As for `O=CC(=O)c1ccccc1`, the Potency entry in assay [1], in assay [2], in [6], in assay [8], in assay [11] and in [13] was “inactive” each time. In assay [14], the Potency entry is “inactive”. Besides, the outcome in assay [19] was inactive.

With `Nc1c(N=Nc2ccc(-c3ccc(N=Nc4cc(S(=O)(=O)O)c5ccccc5c4N)cc3)cc2)cc(S(=O)(=O)O)c2ccccc12`, the Potency result in assay [1], in [2], in [8], in [10], in assay [11] and in assay [13] was “inactive” in each case. Also, the Potency result in [14] was “inactive”. For the same compound, the compound was called inactive in assay [19]. Further, the Potency in [12] was 17.2 µM (active).

In the case of `COc1ccc(C(Cl)=C(c2ccc(OC)cc2)c2ccc(OC)cc2)cc1`, the Potency result in assay [1], in assay [2], in [3], in [4], in [5] and in assay [6] was “inactive” in each case. The Potency result in assay [8], in [9], in [10], in [11], in assay [12] and in assay [13] was “inactive” each time. The Potency entry in [14] was “inactive”. In addition, in [7], the Potency is 19.2 µM (active).

Take `COc1ccc(OC(F)(F)F)cc1CN[C@H]1CCCN[C@H]1c1ccccc1`: the figures for the Potency in assay [1] and in assay [2] were 54.9 µM (active) and 49 µM (active), respectively. The result in [19] was inactive. Besides, the Potency result in assay [5], in [6] and in assay [12] was “inactive” in each case.
